# Where “and” joins values, the source holds several entries; their conditions need not be identical. Identical values can stand only once. Like-named read-outs stand apart in the source and are kept apart here.
# Experiments:
# EPHB6 = details: concentration: 1 μM, replicates: in singlicate, n = 1
# ERBB2 = details: concentration: 1 μM, replicates: in singlicate, n = 1
# ERBB3 = details: concentration: 1 μM, replicates: in singlicate, n = 1
# ERBB4 = details: concentration: 1 μM, replicates: in singlicate, n = 1
# ERK1 = tested on: T1, ERK1; details: concentration: 1 μM, replicates: in singlicate, n = 1
# T1 construct: gene MAPK3
# ERK2 = tested on: T2, ERK2; details: concentration: 1 μM, replicates: in singlicate; n = 1
# T2 construct: gene MAPK1
# ERK3 = tested on: T3, ERK3; details: concentration: 1 μM, replicates: in singlicate, n = 1
# T3 construct: gene MAPK6
# ERK4 = tested on: T4, ERK4; details: concentration: 1 μM, replicates: in singlicate, n = 1
# T4 construct: gene MAPK4
# ERK5 = tested on: T5, ERK5; details: concentration: 1 μM, replicates: in singlicate; n = 1
# T5 construct: gene MAPK7
# ERK8 = tested on: T6, ERK8; details: concentration: 1 μM, replicates: in singlicate, n = 1
# T6 construct: gene MAPK15
# ERN1 = details: concentration: 1 μM, replicates: in singlicate, n = 1
# FAK = tested on: T7, FAK; details: concentration: 1 μM, replicates: in singlicate, n = 1
# T7 construct: gene PTK2
# FER = details: concentration: 1 μM, replicates: in singlicate, n = 1
# FES = details: concentration: 1 μM, replicates: in singlicate, n = 1
# FGFR1 = details: concentration: 1 μM, replicates: in singlicate, n = 1
# FGFR2 = details: concentration: 1 μM, replicates: in singlicate, n = 1
# FGFR3 = details: concentration: 1 μM, replicates: in singlicate, n = 1
# FGFR4 = details: concentration: 1 μM, replicates: in singlicate, n = 1
# FGR = details: concentration: 1 μM, replicates: in singlicate, n = 1
# FLT1 = details: concentration: 1 μM, replicates: in singlicate, n = 1
# 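Further: KINOMEscan kinase panel screen.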
structure (smiles),measurement,setting,value
Fc1ccc(-c2ncn(CCCN3CCOCC3)c2-c2ccccn2)cc1 [SB-211742],%Inh,EPHB6,0%
same,%Inh,ERBB2,10%
same,%Inh,ERBB3,52%
same,%Inh,ERBB4,6%
same,%Inh,ERK1,0%
same,%Inh,ERK2,5%
same,%Inh,ERK3,0%
same,%Inh,ERK4,0%
same,%Inh,ERK5,19%
same,%Inh,ERK8,0%
same,%Inh,ERN1,0%
same,%Inh,FAK,29%
same,%Inh,FER,0%
same,%Inh,FES,10%
same,%Inh,FGFR1,0%
same,%Inh,FGFR2,0%
same,%Inh,FGFR3,0%
same,%Inh,FGFR4,0%
same,%Inh,FGR,27%
same,%Inh,FLT1,23%
Cc1nnc(-c2ccc3ncc(-c4ccc(S(C)=O)cc4)n3c2)o1 (centres unmarked),%Inh,EPHB6,13%
same,%Inh,ERBB2,65%
same,%Inh,ERBB3,3%
same,%Inh,ERBB4,0%
same,%Inh,ERK1,0%
same,%Inh,ERK2,0%
same,%Inh,ERK3,0%
same,%Inh,ERK4,0%
same,%Inh,ERK5,0%
same,%Inh,ERK8,0%
same,%Inh,ERN1,10%
same,%Inh,FAK,0%
same,%Inh,FER,0%
same,%Inh,FES,4%
same,%Inh,FGFR1,0%
same,%Inh,FGFR2,0%
same,%Inh,FGFR3,0%
same,%Inh,FGFR4,0%
same,%Inh,FGR,0%
same,%Inh,FLT1,0%
NCCNS(=O)(=O)c1ccc(-c2ccnc3[nH]ccc23)cc1 [GSK977617],%Inh,EPHB6; 1 µM,13% and 24%
same,%Inh,ERBB2; 1 µM,37% and 0%
same,%Inh,ERBB3; 1 µM,3% and 0%
same,%Inh,ERBB4; 1 µM,47% and 0%
same,%Inh,ERK1; 1 µM,8% and 0%
same,%Inh,ERK2,0%
same,%Inh,ERK3; 1 µM,12% and 17%
same,%Inh,ERK4; 1 µM,3% and 25%
same,%Inh,ERK5,0%
same,%Inh,ERK8; 1 µM,46% and 17%
same,%Inh,ERN1; 1 µM,31% and 6%
same,%Inh,FAK; 1 µM,5% and 0%
same,%Inh,FER; 1 µM,53% and 22%
same,%Inh,FES; 1 µM,11% and 0%
same,%Inh,FGFR1; 1 µM,57% and 38%
same,%Inh,FGFR2; 1 µM,6% and 0%
same,%Inh,FGFR3; 1 µM,6% and 10%
same,%Inh,FGFR4; 1 µM,11% and 6%
same,%Inh,FGR; 1 µM,31% and 11%
same,%Inh,FLT1; 1 µM,60% and 33%
O=C(NCCNc1ccnc(Nc2ccc(F)cc2)n1)Nc1ccccc1F [GSK1379880],%Inh,EPHB6,17%
same,%Inh,ERBB2,9%
same,%Inh,ERBB3,0%
same,%Inh,ERBB4,38%
same,%Inh,ERK1,0%
same,%Inh,ERK2,0%
same,%Inh,ERK3,0%
same,%Inh,ERK4,8%
same,%Inh,ERK5,0%
same,%Inh,ERK8,0%
same,%Inh,ERN1,11%
same,%Inh,FAK,0%
same,%Inh,FER,11%
same,%Inh,FES,0%
same,%Inh,FGFR1,0%
same,%Inh,FGFR2,0%
same,%Inh,FGFR3,0%
same,%Inh,FGFR4,11%
same,%Inh,FGR,3%
same,%Inh,FLT1,4%
Nc1nccc(-c2c(-c3ccc(F)cc3)ncn2C2CCN(CC(F)(F)F)CC2)n1 [SB-236560],%Inh,EPHB6,44%
same,%Inh,ERBB2,59%
same,%Inh,ERBB3,4%
same,%Inh,ERBB4,34%
same,%Inh,ERK1,0%
same,%Inh,ERK2,0%
same,%Inh,ERK3,0%
same,%Inh,ERK4,0%
same,%Inh,ERK5,0%
same,%Inh,ERK8,16%
same,%Inh,ERN1,0%
same,%Inh,FAK,0%
same,%Inh,FER,4%
same,%Inh,FES,0%
same,%Inh,FGFR1,0%
same,%Inh,FGFR2,0%
same,%Inh,FGFR3,0%
same,%Inh,FGFR4,0%
same,%Inh,FGR,0%
same,%Inh,FLT1,9%
NS(=O)(=O)c1cccc(-c2ccc3nccc(-c4cccc(S(N)(=O)=O)c4)c3c2)c1 [GW867253],%Inh,EPHB6,0%
same,%Inh,ERBB2,11%
same,%Inh,ERBB3,0%
same,%Inh,ERBB4,7%
same,%Inh,ERK1,0%
same,%Inh,ERK2,0%
same,%Inh,ERK3,0%
same,%Inh,ERK4,0%
same,%Inh,ERK5,0%
same,%Inh,ERK8,1%
same,%Inh,ERN1,39%
same,%Inh,FAK,0%
same,%Inh,FER,0%
same,%Inh,FES,0%
same,%Inh,FGFR1,11%
same,%Inh,FGFR2,0%
same,%Inh,FGFR3,0%
same,%Inh,FGFR4,0%
same,%Inh,FGR,0%
same,%Inh,FLT1,0%
Fc1ccc(-c2nn3c(OCC(F)(F)F)cccc3c2-c2ccncc2)cc1 [GW514784],%Inh,EPHB6,0%
same,%Inh,ERBB2,59%
same,%Inh,ERBB3,29%
same,%Inh,ERBB4,37%
same,%Inh,ERK1,0%
same,%Inh,ERK2,0%
same,%Inh,ERK3,6%
same,%Inh,ERK4,9%
same,%Inh,ERK5,0%
same,%Inh,ERK8,0%
same,%Inh,ERN1,0%
same,%Inh,FAK,0%
same,%Inh,FER,13%
same,%Inh,FES,7%
same,%Inh,FGFR1,0%
same,%Inh,FGFR2,0%
same,%Inh,FGFR3,0%
same,%Inh,FGFR4,0%
same,%Inh,FGR,18%
same,%Inh,FLT1,35%
O=c1cc(N2CCOCC2)nc2n(Cc3cccc(Cl)c3Cl)c(C3CC3)nn12 [GSK2358994],%Inh,EPHB6,33%
same,%Inh,ERBB2,0%
same,%Inh,ERBB3,9%
same,%Inh,ERBB4,0%
same,%Inh,ERK1,0%
same,%Inh,ERK2,11%
same,%Inh,ERK3,0%
same,%Inh,ERK4,0%
same,%Inh,ERK5,0%
same,%Inh,ERK8,13%
same,%Inh,ERN1,0%
same,%Inh,FAK,0%
same,%Inh,FER,3%
same,%Inh,FES,15%
same,%Inh,FGFR1,0%
same,%Inh,FGFR2,1%
same,%Inh,FGFR3,0%
same,%Inh,FGFR4,0%
same,%Inh,FGR,9%
same,%Inh,FLT1,6%
CC(=O)Nc1ccc(COc2ccc(Nc3ccnc4cc(-c5ccccn5)ccc34)cc2)cc1.Cl [GW440148],%Inh,EPHB6,53%
same,%Inh,ERBB2,12%
same,%Inh,ERBB3,0%
same,%Inh,ERBB4,73%
same,%Inh,ERK1,0%
same,%Inh,ERK2,0%
same,%Inh,ERK3,6%
same,%Inh,ERK4,47%
same,%Inh,ERK5,14%
same,%Inh,ERK8,0%
same,%Inh,ERN1,17%
same,%Inh,FAK,1%
same,%Inh,FER,0%
same,%Inh,FES,13%
same,%Inh,FGFR1,0%
same,%Inh,FGFR2,0%
same,%Inh,FGFR3,14%
same,%Inh,FGFR4,0%
same,%Inh,FGR,36%
same,%Inh,FLT1,99.2%
Fc1ccc(-c2ncn(CCCN3CCOCC3)c2-c2cccnc2)cc1 [SB-211743],%Inh,EPHB6,0%
same,%Inh,ERBB2,0%
same,%Inh,ERBB3,0%
same,%Inh,ERBB4,0%
same,%Inh,ERK1,0%
same,%Inh,ERK2,8%
same,%Inh,ERK3,0%
same,%Inh,ERK4,0%
same,%Inh,ERK5,0%
same,%Inh,ERK8,29%
same,%Inh,ERN1,18%
same,%Inh,FAK,0%
same,%Inh,FER,21%
same,%Inh,FES,0%
same,%Inh,FGFR1,0%
same,%Inh,FGFR2,0%
same,%Inh,FGFR3,2%
same,%Inh,FGFR4,0%
same,%Inh,FGR,0%
same,%Inh,FLT1,8%
